Results reported in PubChem BioAssay AID1851 (National Center for Advancing Translational Sciences (NCATS), 2009).
Out of some 16,000 compounds screened, about 5,800 (36%) were called active. Not shown: some 23% with an inconclusive outcome. The list shows a part of the results. Values without a mark were called inactive. The call rests on the fitted dose curve; in most records, active means well fitted curve in the direction sought with a large enough effect; inconclusive means small, poorly fitted or top-dose-only effect, or effect the other way; inactive means no such curve, though single readings can be large or run the other way.

target: Cytochrome P450 2C19 (Homo sapiens) (UniProt P33261); assay: Cytochrome panel assay with activity outcomes; conditions: recombinant CYP, pro-luciferin dealkylation, luminescence, p450-cyp2c19; series mostly up to 57.1 µM; activity, negative = inhibition: at the top concentration
On the % scale 0 is the no-effect control and ±100 the full control effect.

Cytochrome P450 2C19 (Homo sapiens), sequence (P33261 whole entry, looked up): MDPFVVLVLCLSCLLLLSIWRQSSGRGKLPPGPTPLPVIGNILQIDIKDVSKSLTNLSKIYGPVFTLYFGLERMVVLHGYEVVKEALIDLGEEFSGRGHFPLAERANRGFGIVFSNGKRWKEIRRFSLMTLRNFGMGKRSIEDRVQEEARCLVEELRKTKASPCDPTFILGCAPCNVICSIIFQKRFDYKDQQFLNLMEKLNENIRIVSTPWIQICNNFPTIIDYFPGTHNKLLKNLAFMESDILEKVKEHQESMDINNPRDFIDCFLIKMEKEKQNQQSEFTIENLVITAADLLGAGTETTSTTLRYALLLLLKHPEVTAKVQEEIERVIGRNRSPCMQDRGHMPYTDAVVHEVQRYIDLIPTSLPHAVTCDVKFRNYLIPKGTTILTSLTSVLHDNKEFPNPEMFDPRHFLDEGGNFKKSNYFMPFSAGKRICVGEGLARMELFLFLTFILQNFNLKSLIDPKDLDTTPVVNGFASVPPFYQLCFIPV

SMILES | AC50 | activity, negative = inhibition
CN(NC(=O)NN)c1ncc(C(F)(F)F)cc1Cl | 10 µM (active) | –
CCCN(CCC)CCCNC(=O)CS(=O)Cc1nc(-c2ccc(OC)c(OC)c2)oc1C (stereo not given) | – | -24.7%
Cc1nn(-c2ccc(F)cc2)c(C)c1NS(=O)(=O)c1ccc2ccccc2c1 | 0.316 µM (active) | –
COc1cc(NC(=S)Nc2ccc(S(=O)(=O)N3CCOCC3)cc2)cc(OC)c1OC | 10 µM (active) | –
C=CC[C@@H]1C=C[C@H](O/N=C(\C)CCN2CCc3nc(CC)c(CC)cc3C2)[C@H](CO)O1 | – | -14% [at 11.4 µM]
COc1cc(-c2nc3ccccn3c2/N=C/c2ccccc2)ccc1O | 10 µM (active) | –
COc1ccc(NC(=O)c2cc3n(n2)C(C(F)(F)F)CC(c2ccc4c(c2)OCO4)N3)cc1OC (stereo not given) | – | -24.3%
Cn1c(=O)c2c(nc(N3CCN(c4ccccn4)CC3)n2Cc2ccccc2Cl)n(C)c1=O | 3.16 µM (active) | –
Cc1nn(Cc2ccc(Cl)cc2)c(C)c1NC(=O)CSc1nc2c(c(C(F)(F)F)n1)CCc1ccccc1-2 | 2.82 µM (active) | –
CC1(CCC(=O)OC2CCCCC2)OCCO1 | – | -35.8% [at 11.4 µM]
Cc1nc2ccccc2c(=O)n1NC(=O)c1ccccc1Cl | 20 µM (active) | –
COc1ccc(O[C@H]2C=C[C@@H](c3ccccc3)O[C@H]2CO/N=C2/c3cc(OC)ccc3O[C@@H](c3cccc(OC)c3)[C@H]2O)cc1 | 0.501 µM (active) | –
COc1cc(OC)cc(C(=O)NC(=S)NCCc2ccccc2)c1 | 2.51 µM (active) | –
Cc1ccc(C2=NN(S(C)(=O)=O)C(c3cccs3)C2)cc1 (stereo not given) | 0.447 µM (active) | –
CC1CCN(C(NC(=O)c2ccco2)C(=O)c2ccccc2)CC1 (stereo not given) | 2 µM (active) | –
COc1cccc(Nc2ncc3nc(C)c(=O)n(CCc4ccccc4)c3n2)c1 | – | -33.4%
O=[N+]([O-])c1ccc(NN=C2c3ccccc3Cc3ccccc32)c([N+](=O)[O-])c1 | – | -15.8% [at 11.4 µM]
COc1ccccc1-c1cncnc1NCc1cccs1 | 2 µM (active) | –
CCC(CC)C(=O)c1c[nH]c(C(=O)NCCCN2CCOCC2)c1 | – | 17.8%
Cc1ccc(-c2ccc(=O)n(CC(=O)NCc3ccco3)n2)cc1 | 7.94 µM (active) | –
COCCNc1cc(-c2c(C)noc2C)ncn1 | inactive | –
CC(C)NC(=O)N1CCCC2(CCN(C(=O)c3cc(C(F)(F)F)cc(C(F)(F)F)c3)CC2)C1 | – | -15.9%
CCOc1c2ccc(C(=O)NCc3ccc4c(c3)OCO4)cc2nn1CC | 31.6 µM (active) | –
COC(=O)[C@@H]1C[C@H]1[C@@H](NC(=O)c1cccnc1)c1ccccc1 | – | -22.1%

SMILES | AC50 | activity, negative = inhibition
Cc1c(NC(=O)Cn2ccc([N+](=O)[O-])n2)c(=O)n(-c2ccccc2)n1C | – | -13.2%
CC(C)(C)c1ccc(OC(=O)Nc2ccc(O)c(C(=O)O)c2)cc1 | – | 41.8% [at 11.4 µM]
Cc1ccc(S(=O)(=O)N(C)c2cc(S(=O)(=O)N3CCC(C)CC3)c(C)cc2C)cc1 | 3.16 µM (active) | –
COCCNc1ncnc2ccc(-c3cccc(NS(C)(=O)=O)c3)cc12 | – | -14.8%
COc1ccccc1CNCC(O)(c1ccc(Cl)cc1)c1ccc(Cl)cc1 | 2.82 µM (active) | –
O=C(CN1C(=O)c2ccccc2S1(=O)=O)Nc1ccccc1 | – | -22%
Cc1ccc(CN2CC34C=CC(O3)C(C(=O)NCc3ccco3)C4C2=O)cc1 (stereo not given) | 14.1 µM (active) | –
CN(C)c1ncc2nc(-c3ccc(F)cc3)c(=O)n(C)c2n1 | – | -2.46%
O=C(Nc1ccccc1)c1cc(-c2ccccc2Cl)no1 | 2.82 µM (active) | –
COC(=O)Cn1c(=N)n(CCN2CCCCC2)c2ccccc21 | – | 40.1%
CC(=O)OC[C@@H]1O[C@@H](O/N=C2/C[C@@H](O)[C@@H](O)[C@@H]3[C@@H]4C(=O)N(C[C@@H]5CCCO5)C(=O)[C@H]4CC[C@@H]23)[C@H](OC(C)=O)[C@H](OC(C)=O)[C@@H]1OC(C)=O | – | 3.68% [at 11.4 µM]
CCC/C=C(\CCC)C(NS(=O)(=O)c1ccc(C(F)(F)F)cc1)c1ccc(C(=O)OC)cc1 (stereo not given) | 2.51 µM (active) | –
O=S(=O)(Nc1ccc(Cc2ccncc2)cc1)c1ccc(Cl)c(Cl)c1 | 0.0251 µM (active) | –
COc1ccc(-c2nc3cnc(Nc4ccccc4)nc3n(CCC#N)c2=O)cc1 | – | -8.02%
Cc1cnn(-c2cc(N/N=C/c3ccccc3F)ncn2)c1 | – | -20.9%
Cn1ccnc1C[C@@](C)(O)c1ccccc1 | – | -6.82% [at 11.4 µM]
COCCNc1nc(SCc2ccccc2)nc2sc3c(c12)CCC3 | 4.47 µM (active) | –
CCNc1ncc2ncc(=O)n(Cc3cccc(OC)c3)c2n1 | 2 µM (active) | –
O=C(Nc1ccc(S(=O)(=O)N2CCCCC2)cc1)c1ccc(CN2CCc3ccccc3C2)cc1 | 7.94 µM (active) | –
O=C(O)CCC(=O)Nc1ccc2ccccc2c1 | – | -18.3% [at 11.4 µM]
O=c1c(-c2ccccc2)nc2cnc(N3CCNCC3)nc2n1-c1ccccc1 | – | -29.6%
CC(C)[C@H](N)c1nnc(SC/C=C/c2ccccc2)o1 | 2 µM (active) | –
OC[C@@H]1O[C@@H](n2cnc3cncnc32)[C@@H](O)[C@H]1O | – | -17.6%
O=C(CCNS(=O)(=O)c1cccs1)N1CCc2ccccc2C1 | 2.24 µM (active) | –

SMILES | AC50 | activity, negative = inhibition
COC(=O)c1nn(-c2ccccc2)c(-c2ccccc2)c1C(=O)c1ccccc1 | 8.91 µM (active) | –
COC(=O)CSc1nc(C)cc(C(F)(F)F)c1C#N | 25.1 µM (active) | –
Cc1c(NC(=O)CSc2nnnn2C)c(=O)n(-c2ccccc2)n1C | – | -10.8%
CC(NC(=O)OCc1ccccc1)C(=O)NCC1CCCO1 (stereo not given) | – | -22.3%
CC1(C)C(=O)C(c2ccccc2)=C2CN3C(=O)N(CCc4ccccc4)C(=O)C3(Cc3ccc(C(F)(F)F)cc3)C=C21 (stereo not given) | inactive | –
O=C(NCC(c1cccs1)N1CCOCC1)c1ccco1 (stereo not given) | 8.91 µM (active) | –
Cc1cccc2c1Oc1ccccc1[C@@H]2NC(=O)c1ccc([N+](=O)[O-])cc1 | – | -12.7% [at 11.4 µM]
Cc1ccc(S(=O)(=O)CC#CCOC(=O)c2ccc([N+](=O)[O-])cc2)cc1 | 7.94 µM (active) | –
CCOC(=O)c1nn(-c2ccccc2)c(-c2ccccc2)c1C(=O)c1ccccc1 | 10 µM (active) | –
O=C(OCCNC(=O)c1ccc2ccccc2n1)c1ccc(F)cc1 | 7.94 µM (active) | –
CCN1C(=O)[C@H]2[C@@H]3[C@H](O)C=CC(=O)[C@H]3CC[C@H]2C1=O | – | -2.48% [at 11.4 µM]
CCCCOC(=O)c1ccc(NC(=S)NC(=O)c2c(Cl)cnn2C)cc1 | 15.8 µM (active) | –
CCCCc1ccc(NC(=S)NCc2cccs2)cc1 | 3.55 µM (active) | –
CC(=O)Nc1ccc(S(=O)(=O)NC(CC(=O)NCCCN2CCOCC2)C(C)C)cc1 (stereo not given) | – | -6.43%
CS(=O)(=O)Nc1ccc([N+](=O)[O-])cc1OC1CCCCC1 | 0.0794 µM (active) | –
CO[C@H]1COC(=O)[C@H]2CCCN2C(=O)[C@@H](C)COC(=O)C/C=C\[C@@H]1C | – | 43.2% [at 11.4 µM]
CCOc1ccc(NC(=S)N(Cc2ccc(Cl)cc2)Cc2ccco2)cc1 | 7.94 µM (active) | –
Cc1noc(C)c1-c1ccc2ncnc(N3CCN(C)CC3)c2c1 | – | -24.5%
Cc1ccc(Oc2nnc(-c3ccccc3)cc2C#N)cc1 | – | -0.99%
O=C(O)c1ccc(/C=N\N=C2c3ccccc3-c3ccccc32)cc1 | – | 19.5% [at 11.4 µM]
Cc1ccc(OCC(=O)N/N=C\c2c(C)n(C)c3ccccc23)c([N+](=O)[O-])c1 | 8.91 µM (active) | –
COCCn1c(=O)c(-c2cccc(C#N)c2)nc2cnc(N(C)C)nc21 | – | -3.96%
COC(=O)[C@@]1(Cc2ccc(F)cc2)[C@@H]2C(=CC(=O)[C@H]2CC(=O)C(=O)N2CCCC2)CN1C(=O)c1ccccc1 | 31.6 µM (active) | –
COc1ccc(C(=O)CCN(C)C)c2ccccc12 | – | -37.3% [at 11.4 µM]

SMILES | AC50 | activity, negative = inhibition
CCN(CC(=O)O)CC(=O)O | – | 7.01% [at 11.4 µM]
COc1ccc(NC(=O)CN2c3cccc4cccc(c34)S2(=O)=O)cc1 | 10 µM (active) | –
N#C/C(=C\NC(=S)c1ccncc1)c1nc2ccccc2s1 | – | -29.2% [at 11.4 µM]
CCC1C(=O)OCC1Cc1cncn1C (stereo not given) | 7.94 µM (active) | –
O=C(CSCc1ccccc1)Nc1ccc(S(=O)(=O)N2CCOCC2)cc1 | 17.8 µM (active) | –
O=C(Cc1cccc2ccccc12)N/N=C/c1ccc(Sc2nc3ccccc3s2)o1 | 0.891 µM (active) | –
NNC(=O)[C@@H](O)[C@H](O)[C@H](O)CO | – | 16% [at 11.4 µM]
Cc1ccc(C)c(NC(=O)C2C3CCCC2C3c2ccccc2)c1 (stereo not given) | – | -1.2%
CN=c1nc(-c2ccccc2)n(-c2ccccc2)s1 | 3.16 µM (active) | –
CCCn1nnnc1-c1cc(Cl)cc(Cl)c1 | – | -63.7%
CC(C)Oc1ccc(C(=O)Nc2ccc(NC(=O)c3ccco3)c(Cl)c2)cc1 | 3.98 µM (active) | –
CC(C)(C)C(=O)NC(=S)NCCc1ccccc1 | 2.51 µM (active) | –
Cc1ccc(C(=O)N2CCN(C3c4cccc5cccc(c45)C3NS(=O)(=O)c3ccccc3)CC2)cc1 (stereo not given) | 3.16 µM (active) | –
Cc1nn(-c2ccccc2)c(Cl)c1C(=O)Nc1c(C)n(C)n(-c2ccccc2)c1=O | – | -5.57%
Cc1cccc(NC(=O)CSc2nc(COc3ccccc3)nc3ccccc23)c1C | 2 µM (active) | –
CO/N=C(/C)CCC(=O)OC[C@@H]1O[C@H](C#Cc2ccccc2)C=C[C@@H]1Oc1ccc(C)cc1 | 3.98 µM (active) | –
CCC(=O)O[C@@]1(C(=O)SCF)[C@@H](C)C[C@H]2[C@@H]3C[C@@H](F)C4=CC(=O)C=C[C@@]4(C)[C@]3(F)[C@@H](O)C[C@]21C | – | -19.8% [at 25.6 µM]
CC(=O)Nc1cccc(C(=O)OC(C(=O)c2ccc(C)c(C)c2)c2ccccc2)c1 (stereo not given) | 3.98 µM (active) | –
CN(C)Cc1cc(Cl)c(O)c(CN(C)C)c1 | – | 2.46% [at 11.4 µM]
CN(C)c1ccc(-c2cncnc2-n2ccnc2)cc1 | 3.98 µM (active) | –
CN1CCN(c2ncc3nc(CCc4ccccc4)c(=O)n(C)c3n2)CC1 | – | -32%
Cc1sc2nc(C3CC3)nc(SCC(=O)N3CC(=O)Nc4ccccc43)c2c1C | 3.98 µM (active) | –
Cc1cnc(CNc2ncnc3ccc(-c4ccc(N(C)C)cc4)cc23)cn1 | 15.8 µM (active) | –
